Experimental data reported in PubChem BioAssay (NCATS).
Inconclusive results are not listed. The source made the active and inactive calls. Calls come from the whole dose curve; as a rule, active = well fitted activation curve with a large enough effect in the main read-out, with a control signal flat (not every such curve was filed as active); inconclusive = small, poorly fitted or top-dose-only effect, or effect the other way, or a change in a side signal; inactive = flat fitted curve, though single readings scatter.

Each molecule was assayed against 3',5'-cyclic-AMP phosphodiesterase 4B (Homo sapiens) (UniProt Q07343) (assay: qHTS Assay for Inhibitors of PDE-IV (AID 607)). Settings: HEK293 ACTOne CNG channel cells, membrane potential fluorescence; series mostly up to 22.9 µM.
3',5'-cyclic-AMP phosphodiesterase 4B (Homo sapiens), sequence (Q07343 whole entry, looked up): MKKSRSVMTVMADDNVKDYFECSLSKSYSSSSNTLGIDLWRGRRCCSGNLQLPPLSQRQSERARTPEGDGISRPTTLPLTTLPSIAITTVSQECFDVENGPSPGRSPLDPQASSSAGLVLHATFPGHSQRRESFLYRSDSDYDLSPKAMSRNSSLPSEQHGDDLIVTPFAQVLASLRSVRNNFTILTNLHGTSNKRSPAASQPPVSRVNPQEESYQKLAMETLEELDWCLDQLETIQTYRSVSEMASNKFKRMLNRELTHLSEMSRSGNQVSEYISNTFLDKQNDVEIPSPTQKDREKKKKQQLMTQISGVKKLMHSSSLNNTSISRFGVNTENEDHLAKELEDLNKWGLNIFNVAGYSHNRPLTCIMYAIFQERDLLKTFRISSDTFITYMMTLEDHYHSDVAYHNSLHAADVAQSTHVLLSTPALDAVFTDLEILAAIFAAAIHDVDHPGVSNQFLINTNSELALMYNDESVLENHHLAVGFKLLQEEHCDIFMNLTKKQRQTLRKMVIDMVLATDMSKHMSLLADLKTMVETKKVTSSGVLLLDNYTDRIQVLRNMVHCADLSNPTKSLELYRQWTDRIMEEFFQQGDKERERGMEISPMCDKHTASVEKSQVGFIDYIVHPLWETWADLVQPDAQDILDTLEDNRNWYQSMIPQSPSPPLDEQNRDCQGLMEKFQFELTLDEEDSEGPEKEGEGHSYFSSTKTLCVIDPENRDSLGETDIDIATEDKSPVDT
From the text: NIH Chemical Genomics Center [NCGC]
NIH Molecular Libraries Screening Centers Network [MLSCN]
The cyclic nucleotide phosphodiesterases (PDEs) are proteins that catalyze hydrolysis of 3', 5'-cyclic nucleotides, such as cyclic adenosine monophosphate (cAMP) and cyclic guanosine monophosphate (cGMP), to their corresponding 5'-nucleotide monophosphates. These enzymes play an important role in controlling cellular concentrations of cyclic nucleotides and have a central role in a variety of intracellular signaling events. cAMP PDEs are emerging as a promising class of drug targets in asthma and cardiovascular disease therapeutic areas.
There are no commercially available cell-based screening assays for PDE inhibitors: currently biochemical assays are done using pure substrates (cAMP or cGMP) and purified recombinant PDE enzymes. As with other biochemical screens on intracellular targets, false positives and false negatives may result from issues involving cell membrane permeability, cellular metabolism, and the like.
Here we report the development of a cell-based screening assay for cAMP phosphodiesterase (PDE) inhibitors. The assay is based on the BD ACTOne# technology (BD Biosciences) which utilizes a modified cyclic nucleotide-gated channel (CNG) to monitor intracellular cAMP changes in live cells. The CNG channel is localized on the plasma membrane, and opens when the intracellular cAMP level increases, resulting in ion flux and cell membrane depolarization. The influx of cations through the CNG channel can be quantified using membrane potential (MP) dyes. We modified the BD ACTOne technology to allow the detection of PDE inhibitors, and performed an inhibitor screen for PDE-IV, which is expressed endogenously in HEK293 cells. We optimized this assay in homogeneous 1536-well plate assay format for high throughput screening.
NCGC Assay Protocol Summary:
The medium contained 10% FBS (Invitrogen), 2 mM L-glutamine, and 250 ug/ml G418 (Cellgro) and 1 ug/ml puromycin (Clontech). ACTOneTM parental cells (BD Biosciences) were maintained in the same medium without puromycin.
The activity of the CNG channel was measured by BD ACTOneTM membrane potential dye kit (BD Biosciences). Forskolin, a positive control for cAMP activation and RO 20-1724, a PDE inhibitor, were both purchased from Sigma and solublized in DMSO.
Sequence,Parameter,Value,Description
1,Reagent,3 uL,1000 cells/well 1536 TC treated Black plate
3,Compound,0.5 uL,Kalypsys dispense RO 20-1724 100 uM final [A]
4,Reagent,3 uL,BD membrane potential dye
6,Compound,23 nL,Final concentration was 0.7nM to 22.9uM
8,Detector,EX 535 / EM 590 [B],Envision
Footnotes: [A] The stock 2 mM RO 20-1724 PDE inhibitor was made in 10 % DMSO. Parental cell line received 10 uM forskolin + 100 uM RO. [B] Envsion settings: Bottom Excitation 535/20 nm top emission 590/20, gain of 150 and 5 flashes per well.
Keywords: PDE, PDE-IV, cytotoxicity, flourescence, MLSMR, MLSCN, NIH Roadmap, qHTS, NCGC

Potency, inactive:
CCC/C=C(\CCC)C(NS(=O)(=O)c1cccs1)c1ccc(C(=O)OC)cc1 (stereo not given)
NCCC[C@@H](CC(=O)N[C@@H]1CCCC[C@H]1C(=O)N[C@H](CC(=O)N[C@@H](CCC(=O)O)CC(=O)O)Cc1ccccc1)NC(=O)C[C@H](Cc1ccccc1)NC(=O)[C@@H]1CCCC[C@H]1N
Nc1ncnc2c1ncn2[C@@H]1O[C@@H](COP(=O)(O)OP(=O)(O)OP(=O)(O)OP(=O)(O)OC[C@@H]2O[C@@H](n3cnc4c(N)ncnc43)[C@@H](O)[C@H]2O)[C@H](O)[C@@H]1O
CC(C)C[C@@H](CC(=O)N[C@@H](CCCN)CC(=O)N[C@@H]1CCNC[C@H]1C(=O)N[C@H](CC(=O)N[C@@H](CCC(=O)O)CC(=O)O)Cc1ccccc1)NC(=O)[C@@H]1CNCC[C@H]1N
CC(C)C[C@@H](CC(=O)N[C@@H](CCC(=O)O)CC(=O)O)NC(=O)[C@@H]1CCCC[C@H]1NC(=O)C[C@@H](NC(=O)C[C@H](CO)NC(=O)[C@@H]1CNCC[C@H]1N)C(C)C
COC(=O)[C@@]1(Cc2ccc(F)cc2)[C@H]2c3cc(C(=O)N(C)C)n(Cc4c(CO)[nH]cc(C)c4=O)c3C[C@H]2CN1C(=O)c1ccccc1
COC(=O)[C@@]1(Cc2ccccc2)[C@H]2c3cc(C(=O)N(C)C)n(Cc4ccsc4Br)c3C[C@H]2CN1C(=O)c1ccccc1
O=c1[nH]c(=O)n([C@H]2C[C@H](O)[C@H](CO)O2)cc1/C=C\Br
COC(=O)[C@@]1(Cc2ccccc2)[C@H]2c3cc(C(=O)N4CCCC4)n(Cc4c(CO)[nH]cc(C)c4=O)c3C[C@H]2CN1C(=O)c1ccccc1
COCC1C2CC[C@H]3C(OCc4ccc(OC)cc4)OC[C@]4(C)[C@H]3C2=C(CN4C(=O)OC(C)(C)C)[C@H](C)C1COC (stereo not given in full)
CC(C)[C@@H](CC(=O)N[C@@H]1CCCC[C@H]1C(=O)N[C@H](CC(=O)N[C@@H](CCC(=O)O)CC(=O)O)Cc1ccccc1)NC(=O)C[C@H](CO)NC(=O)[C@@H]1CNCC[C@H]1N
CCC#CCOCC(=S)Nc1ccccc1
O=C(/C=C\c1ccc(O)c(O)c1)O[C@H]1C[C@@](O)(C(=O)O)C[C@H](O)[C@@H]1O
C[C@@H](C(=O)Nc1ccc2ccccc2c1)[C@H]1C[C@]1(C)[C@H](NP(=O)(c1ccccc1)c1ccccc1)c1ccccc1
CCC/C=C(\CCC)C(NS(=O)(=O)c1ccc(C(F)(F)F)cc1)c1ccccc1 (stereo not given)
C[C@@H](C(=O)Nc1ccc2ccccc2c1)[C@H]1C[C@]1(C)[C@H](NC(=O)OCc1ccccc1)c1ccccc1
CC1(NC[C@@H](O)COc2cccc3[nH]ccc23)CCC(C(C)(C)NC(=O)CBr)CC1 (stereo not given in full)
COC(=O)[C@@H]1C[C@H]1[C@@H](NC(=O)Oc1ccc(F)cc1)c1ccccc1
CN1CCc2cc(O)c(O)cc2[C@H](c2ccccc2)C1
C[C@@H](C(=O)Nc1ccc2ccccc2c1)[C@H]1C[C@]1(C)[C@H](NS(=O)(=O)c1ccc(-c2ccccc2)cc1)c1ccccc1
O=C(NCc1nc2ccccc2[nH]1)[C@H]1C[C@@H]1[C@H](NP(=O)(c1ccccc1)c1ccccc1)c1ccccc1
OCc1ccncc1.OCc1ccncc1.[Cl][Pt]([Cl])([Cl])[Cl]
COc1ccc2c(=O)cc(-c3ccccc3)oc2c1O
O=c1cc(-c2cccc(O)c2O)oc2ccccc12
C[C@@H](C(=O)Nc1ccc2ccccc2c1)[C@@H]1C[C@@]1(C)[C@@H](NS(=O)(=O)c1ccc2ccccc2c1)c1ccccc1
COC(=O)[C@@]1(Cc2ccc(F)cc2)[C@H]2c3cc(C(=O)N4CCCC4)n(Cc4cccc5ccccc45)c3C[C@H]2CN1C(=O)c1ccccc1
O=C(Cc1ccccc1I)Nc1ccccc1
Cc1cc(CNC(=O)[C@H]2C[C@@H]2[C@H](NP(=O)(c2ccccc2)c2ccccc2)c2ccccc2)nn1C
COc1cc2c(c(OC)c1OC)-c1ccc(OC)c(=O)cc1[C@H](NC(C)=O)CC2
CC(C)[C@@H](CC(=O)N[C@@H]1CCCC[C@H]1C(=O)N[C@H](CC(=O)N[C@@H](CCC(=O)O)CC(=O)O)Cc1c[nH]c2ccccc12)NC(=O)C[C@H](Cc1ccccc1)NC(=O)[C@@H]1CNCC[C@H]1N
CCC/C=C(\CCC)C(NC(=O)c1ccc(C(F)(F)F)cc1)c1ccc(C(F)(F)F)cc1 (stereo not given)
Oc1cc(O)cc(/C=C\c2ccc(O)c(O)c2)c1
COC(=O)[C@@]1(Cc2ccc(F)cc2)[C@H]2c3cc(C(=O)N4CCCC4)n(Cc4c(CO)[nH]cc(C)c4=O)c3C[C@H]2CN1C(=O)c1ccccc1
C[C@H](O)[C@H](O)[C@@H](O)c1cnc2nc(N)[nH]c(=O)c2n1
COC(=O)[C@@]1(Cc2ccc(F)cc2)[C@H]2c3cc(C(=O)N4CCCC4)n(CCO)c3C[C@H]2CN1C(=O)c1ccccc1
NCCC[C@@H](CC(=O)N[C@@H]1CCCC[C@H]1C(=O)N[C@H](CC(=O)N[C@@H](CCC(=O)O)CC(=O)O)Cc1c[nH]c2ccccc12)NC(=O)C[C@H](Cc1c[nH]c2ccccc12)NC(=O)[C@@H]1CCCC[C@H]1N
CC1=C(\C=C/C(C)=C/C=C\C(C)=C\CO)C(C)(C)CCC1
C[C@@]1(C(NC(=O)Cc2ccccc2)c2ccc(-c3ccccc3)cc2)C[C@H]1C1CCCCC1 (stereo not given in full)
NCCC[C@@H](CC(=O)N[C@@H]1CCCC[C@H]1C(=O)N[C@H](CC(=O)N[C@@H](CCC(=O)O)CC(=O)O)Cc1c[nH]c2ccccc12)NC(=O)C[C@H](CO)NC(=O)[C@@H]1CCCC[C@H]1N
Cn1ccc(O)c(C#N)c1=O
